CF NFkB inh: blocks PAF-induced NF-kB reporter in cystic fibrosis cells | inhibition, % at 5 µM | KKLEB NF-kB-GFP reporter, GFP fluorescence overnight | 360,000 tested, 0.86% active;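 active = at least 50% inhibition at 5 µM, scaled per plate between neutral and stimulator controls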;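 note: PAF is a Pseudomonas aeruginosa culture filtrate used as stimulus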
LGR2 antag: Drosophila LGR2 receptor signaling inhibition; HEK293 LGR2, CRE-luciferase, bursicon-stimulated, 4 h; inhibition, % at 9.99 µM; 380,000 tested, 0.35% active; AID 720647;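 active = drop in luminescence signal, shown as inhibition above about 50% in the replicate tests, limit read from the data, passing the limit was not always enough; inconclusive = probably only some replicates passing the limit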;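 note: agonist challenge used bursicon conditioned medium at about half maximal strength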
KKLEB cytotox: CF airway cell cytotoxicity counter-screen. KKLEB CF airway cells viability, ATPlite luminescence, overnight; hits give low values; cells stimulated with P. aeruginosa culture filtrate. activity change (cytotoxicity), % at 5 µM. 360,000 tested, 0.36% active. AID 602141;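 active = corrected activity change at or below -50% at 5 µM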
EWS-Fli block: inhibitors of EWS/Fli oncoprotein transcriptional activity | 350,000 tested, 0.67% active | AID 651661 | inhibition, % at 12.6 µM | A673 NR0B1-luciferase reporter, viability-normalised;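 active = mean inhibition of at least 50% after viability correction, with every replicate also passing that limit; inconclusive = mean reaches 50% but only one of two replicates passes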;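 note: firefly luciferase signal divided by Alamar Blue viability fluorescence both relative to DMSO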
PAX8 reporter: PAX8 transcriptional activity inhibition; inhibition, % at 12.6 µM; AID 652154; 360,000 tested, 1.2% active; RMG-I TPO-luciferase reporter, SteadyGlo, 24 h;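 active = mean replicate inhibition at least 60% with every replicate also reaching 60%; inconclusive = only one of the two criteria is met; inactive = mean below 60% and not all replicates reaching 60%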;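 note: luciferase light reporting Pax8 driven TPO promoter activity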
Shn3 3UTR inh: Schnurri-3 reporter inhibition in Clone20 osteoblasts. 360,000 tested, 0.52% active. AID 588674. Clone20 osteoblast Shn3 3'UTR firefly luciferase, 24 h. inhibition, % at 12.5 µM;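 active = mean inhibition of at least 75% with every replicate also reaching 75%; inconclusive = mean inhibition at least 75% but some replicate below; inactive = mean inhibition below 75%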
Each line names hits and unclear results; the compound was inactive in the other large screens; ! = a repeat was not active. Rows were chosen to be rich in hits. Some 2% of all compounds tested hit in one or more screens of this group.

CC(=O)C(C(c1ccccc1)c1c[nH]c2ccccc12)[N+](=O)[O-] (stereo unspecified)	EWS-Fli block 51
COc1ccccc1C#Cc1ccc([C@@H]2[C@@H](C#N)N(C(=O)C3CCCCC3)[C@@H]2CO)cc1	none (no result: CF NFkB inh, KKLEB cytotox, Shn3 3UTR inh)
Cc1ccc2nc(NNC(=O)c3ccc4c(c3)OCCO4)sc2c1	none
COc1cc(N=c2ssnc2Cl)c(OC)cc1Cl	Shn3 3UTR inh 95!
CO[C@H]1CN(C)C(=O)c2ccc(NC(=O)Nc3ccccc3)cc2OC[C@@H](C)N(C(=O)CN(C)C)C[C@@H]1C	none (no result: CF NFkB inh, KKLEB cytotox, PAX8 reporter, Shn3 3UTR inh)
CC1=CC(C)(C)N(S(=O)(=O)c2ccc(C)cc2)c2cc(C)ccc21	CF NFkB inh 51.4 (no result: LGR2 antag, EWS-Fli block, PAX8 reporter)
CC(C)(C)NCC(=Cc1ccccc1)C(=O)c1ccccc1	LGR2 antag 72, EWS-Fli block 57, PAX8 reporter 74, Shn3 3UTR inh 97
CN(C)CCCN(C(=O)COc1ccc(Cl)cc1)c1nc2cc3c(cc2s1)OCO3	EWS-Fli block 61.2
O=C(CN1CC(=O)Oc2ccccc21)OCC(=O)c1ccccc1	CF NFkB inh 50.1, KKLEB cytotox -58.8 (no result: EWS-Fli block, PAX8 reporter)
C[C@H](CO)N1C[C@H](C)[C@H](CN(C)C(=O)c2ccccc2)OCCCC[C@H](C)Oc2ccc(NC(=O)Nc3ccc(C(F)(F)F)cc3)cc2C1=O	PAX8 reporter 104.1 (no result: CF NFkB inh, KKLEB cytotox, Shn3 3UTR inh)
CCOC(=O)NNC(=O)CCn1c2c(c3ccccc31)CCCC2	CF NFkB inh 62
C[C@H](CO)N1C[C@H](C)[C@H](CN(C)C(=O)Nc2ccccc2)Oc2ncc(C#CC(C)(C)O)cc2C1=O	none (no result: CF NFkB inh, KKLEB cytotox, PAX8 reporter, Shn3 3UTR inh)
C(=N\Nc1nc(-c2cccnc2)nc2ccccc12)/c1ccccc1	none (no result: LGR2 antag)
Cc1cc(NC2=CC(=O)C(=O)c3ccccc32)no1	CF NFkB inh 86
CCOc1ccc(C(=O)Nc2cc(C)ccn2)cc1	LGR2 antag 65, KKLEB cytotox -57, EWS-Fli block inconclusive
O=C(OCc1ccccc1F)c1cc([N+](=O)[O-])ccc1N1CCOCC1	none
COC(=O)COc1ccc(/C=N/NC(=O)c2ccc(N(Cc3ccccc3)S(C)(=O)=O)cc2)cc1	PAX8 reporter 61.8
O=C(/C=C/Nc1ccc(F)cc1F)c1ccco1	LGR2 antag inconclusive, KKLEB cytotox -58, EWS-Fli block 65
C[C@H]1CN([C@@H](C)CO)C(=O)c2cccc(NS(=O)(=O)c3cn(C)cn3)c2O[C@H]1CN(C)S(=O)(=O)c1ccccc1	none (no result: CF NFkB inh, KKLEB cytotox, Shn3 3UTR inh)
CCN(CC)CCNc1cc(C)nc2c1C(=O)C(=O)C=C2N1CCCCC1	PAX8 reporter 73
COc1ccc(Oc2ccc(/C=C/C(=O)c3cccc(OC)c3)cc2[N+](=O)[O-])cc1	PAX8 reporter 108.0
CO[C@@H]1CN(C)C(=O)c2cc(NS(=O)(=O)c3ccccc3)ccc2OC[C@@H](C)NC[C@@H]1C	none (no result: CF NFkB inh, KKLEB cytotox, Shn3 3UTR inh)
COc1cccc(-c2ccc3c(c2)[C@H]2[C@H](CCN2S(=O)(=O)c2ccccc2OC)[C@@H](CO)N3C)c1	PAX8 reporter 92 (no result: CF NFkB inh, KKLEB cytotox, Shn3 3UTR inh)
O=C(OCc1cc(=O)oc2cc(O)ccc12)c1cc(S(=O)(=O)N2CCOCC2)ccc1F	none
c1ccc(CSc2nnc(Cc3ccccc3)o2)cc1	none
COc1ccccc1C#Cc1ccc([C@H]2[C@H](C#N)N(C(=O)C3CCCCC3)[C@H]2CO)cc1	LGR2 antag 82.6 (no result: CF NFkB inh, KKLEB cytotox, PAX8 reporter, Shn3 3UTR inh)
CCCNC(=O)N(C)C[C@H]1Oc2ncc(C#CC3(O)CCCC3)cc2C(=O)N([C@H](C)CO)C[C@@H]1C	none (no result: CF NFkB inh, KKLEB cytotox, Shn3 3UTR inh)
CN(Cc1ccc(Cl)c(Cl)c1)C(=O)c1cccc(S(=O)(=O)N2CCN(Cc3ccccc3)CC2)c1	Shn3 3UTR inh 87
COc1ccc(-n2nnnc2SCC(=O)NC2CCS(=O)(=O)C2)cc1 (stereo unspecified)	none
Cc1ccc(S(=O)(=O)N=Nc2c(O)[nH]c3ccccc23)cc1C	none (no result: LGR2 antag, EWS-Fli block)
COc1ccc(C(=O)NCCN(C)C)c2nc3ccccc3cc12	Shn3 3UTR inh 93

Assay outcomes from PubChem BioAssay.
